In PubChem BioAssay (EPA / NIEHS):
Several values for one entry are separate records, joined by “and”; a condition that tells them apart may be missing. Equal values may be shown once. Results filed as inconclusive are left out. A structure can be active in one record and inactive in another. Activity calls are given as the source filed them. How the source made its calls: active means hit-call score of the fitted dose curve at least 0.9, where 1 is the maximum; inconclusive means response in the unintended direction; inactive means score below 0.9.

How the values were obtained:
[1] = TOX21_p53_BLA_p2_viability: Viability Assessment in the Tox21 HCT-116 p53 Agonism Beta-lactamase Assay, Phase 2 (AID 2283591);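 further: actives lower the ATP signal meaning cytotoxicity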
Outline: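 HCT-116 p53-bla cells (4000/well) rested 5 h at 37C, then received compounds in DMSO (217-fold dilution) for 16 h at 37C, 5% CO2. After the CCF4 read, CellTiter-Glo was added; ATP luminescence was read after 30 min at room temperature.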

[2] = molecular target: Cellular tumor antigen p53 (Homo sapiens) (UniProt P04637); assay: TOX21_p53_BLA_p2_ratio: Tox21 HCT-116 p53 Agonism Beta-lactamase Assay, Ratio, Phase 2 (AID 2283592)
Outline: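 An inducible beta-lactamase reporter in HCT116 cells signals p53 pathway activation. After 16 h chemical exposure at 37C, cells load CCF4-AM substrate for 2 h at room temperature; activity is the cleaved/uncleaved emission ratio relative to DMSO.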

[3] = TOX21_p53_BLA_p3_viability: Viability Assessment in the Tox21 HCT-116 p53 Agonism Beta-lactamase Assay, Phase 3 (AID 2283593);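 further: cells exposed to compound for 16 h before reading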
Outline: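 HCT-116 cells (4000/well) rested 5 h at 37C, then got DMSO compounds by pin tool (217-fold dilution) for 16 h at 37C, 5% CO2. After the bla read, CellTiter-Glo was added and luminescence read at 30 min, room temperature.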

[4] = molecular target: Cellular tumor antigen p53 (Homo sapiens) (UniProt P04637); assay: TOX21_p53_BLA_p3_ratio: Tox21 HCT-116 p53 Agonism Beta-lactamase Assay, Ratio, Phase 3 (AID 2283596)
Outline: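 HCT116 p53-bla cells (4000/well) given compound in DMSO (217-fold dilution) after 5 h, incubated 16 h at 37C. CCF4-AM substrate 2 h at room temperature; 460/530 nm emission ratio, gain fitted against DMSO.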

[5] = TOX21_p53_BLA_p4_viability: Viability Assessment in the Tox21 HCT-116 p53 Agonism Beta-lactamase Assay, Phase 4 (AID 2283597);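 further: hits lower the luminescence signal meaning cytotoxicity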
Outline: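 Compound exposure of HCT116 cells lasts 16 h at 37C, 5% CO2, with DMSO stocks diluted 217-fold. Cellular ATP is then quantified by CellTiter-Glo luminescence after 30 min at room temperature.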

[6] = molecular target: Cellular tumor antigen p53 (Homo sapiens) (UniProt P04637); assay: TOX21_p53_BLA_p5_ratio: Tox21 HCT-116 p53 Agonism Beta-lactamase Assay, Ratio, Phase 5 (AID 2283599)
Outline: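 HCT-116 cells carrying a p53-inducible beta-lactamase reporter were seeded at 4000 cells/well and dosed after 5 h with compound in DMSO (217-fold dilution). After 16 h at 37C, CCF4-AM substrate was added for 2 h, and the 460/530 nm emission ratio was scored as gain-of-signal versus DMSO.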

[7] = TOX21_p53_BLA_p5_viability: Viability Assessment in the Tox21 HCT-116 p53 Agonism Beta-lactamase Assay, Phase 5 (AID 2283600)
Outline: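 Counter-readout for cytotoxicity: ATP-dependent luminescence from CellTiter-Glo, read in the beta-lactamase wells after 30 min at RT, following a 16 h compound exposure at 37C.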

[8] = molecular target: Cellular tumor antigen p53 (Homo sapiens) (UniProt P04637); assay: TOX21_p53_BLA_p4_ratio: Tox21 HCT-116 p53 Agonism Beta-lactamase Assay, Ratio, Phase 4 (AID 2283601)
Outline: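 HCT116 cells carrying an inducible beta-lactamase reporter were plated at 4000 cells/well, rested 5 h, then exposed to compounds in DMSO (217-fold dilution) for 16 h at 37C. CCF4-AM substrate was loaded 2 h at room temperature; 460/530 nm emission ratio scored gain-of-signal versus DMSO.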

[9] = Tanguay_ZF_120hpf_MORT_legacy: (Legacy) Oregon State University Tanguay Lab 120 Hour Post-fertilization zebrafish Assay for Mortality (AID 2283633);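 on AC50: fitted as increase in binary mortality versus DMSO negative control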
Outline: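 Mortality endpoint from a multiplexed whole-embryo zebrafish screen. Dechorionated wild-type embryos received compound at 6 hpf and remained under static exposure at 28C until 120 hpf, with death noted as a present/absent call.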

[10] = Tanguay_ZF_120hpf_YSE_legacy: (Legacy) Oregon State University Tanguay Lab 120 Hour Post-fertilization zebrafish Assay for Yolk Sac Edema (AID 2283634);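 on AC50: actives raise the incidence of yolk sac edema above the DMSO baseline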
Outline: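 Readout: presence or absence of yolk sac edema at 120 hpf, fitted upward against DMSO controls. Exposure ran statically from 6 hpf in dechorionated embryos kept at 28C.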

Measured: AC50

Cellular tumor antigen p53 (Homo sapiens), sequence (P04637 whole entry, looked up): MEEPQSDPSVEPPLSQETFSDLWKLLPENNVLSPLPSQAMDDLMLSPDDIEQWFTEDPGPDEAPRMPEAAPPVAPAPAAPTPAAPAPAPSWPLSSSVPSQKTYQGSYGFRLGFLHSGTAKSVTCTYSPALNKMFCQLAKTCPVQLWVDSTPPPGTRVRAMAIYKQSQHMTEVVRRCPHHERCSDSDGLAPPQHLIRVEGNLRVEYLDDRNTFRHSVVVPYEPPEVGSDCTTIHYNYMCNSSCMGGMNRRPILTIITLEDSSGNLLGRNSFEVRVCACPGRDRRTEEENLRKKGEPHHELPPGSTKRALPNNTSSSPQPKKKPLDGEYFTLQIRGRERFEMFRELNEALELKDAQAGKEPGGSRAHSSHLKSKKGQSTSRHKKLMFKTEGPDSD

Oc1cc(Cl)ccc1Oc1ccc(Cl)cc1Cl
active: [1] 31.6 µM | [2] 73.1 µM | [3] 54.2 µM | [4] 78.1 µM | [5] 41.3 µM | [6] 81.1 µM | [7] 48 µM | [8] 79 µM | [9] 26.5 µM
inactive: [1] | [2] | [5] | [6] | [7] | [8] | [9] | [10]

COP(=S)(OC)Oc1ccc(SC)c(C)c1
inactive: all assays above

COP(=S)(OC)Oc1ccc([N+](=O)[O-])cc1
not listed: [7]
inactive: all other assays above

CCCN(CCOc1c(Cl)cc(Cl)cc1Cl)C(=O)n1ccnc1
inactive: [1] | [3] | [4] | [5] | [6] | [7] | [8] | [9] | [10]
active: [2] 86.1 µM | [4] 75 µM | [6] 75.3 µM | [8] 74.6 µM

Oc1ccc(Cl)cc1Cc1ccccc1
inactive: [2] | [3] | [4] | [7] | [8] | [10]
active: [1] 70.3 µM and 66.7 µM | [2] 85 µM and 57.2 µM | [3] 72.8 µM | [5] 67.5 µM and 23.3 µM and 36.5 µM | [6] 79 µM and 86.7 µM | [7] 73.6 µM and 70.6 µM | [8] 86.5 µM and 41.3 µM | [9] 10.8 µM and 6.48 µM and 36 µM

CC(C)(C)C(O)C(Oc1ccc(Cl)cc1)n1cncn1 (stereo unspecified)
active: [10] 40.2 µM and 31 µM and 43.9 µM
inactive: all other assays above

O=S1OCC2C(CO1)C1(Cl)C(Cl)=C(Cl)C2(Cl)C1(Cl)Cl (stereo unspecified)
inactive: [3] | [4] | [9] | [10]
active: [1] 46.1 µM and 81.5 µM | [2] 73.9 µM and 86.2 µM | [3] 54.1 µM | [5] 70.9 µM and 85.8 µM | [6] 87.3 µM and 73.3 µM | [7] 75.3 µM and 70.2 µM | [8] 69.2 µM and 74.9 µM

CC(C)(C)C(O)/C(=C\c1ccc(Cl)cc1Cl)n1cncn1 (stereo unspecified)
active: [5] 51.8 µM | [10] 34.4 µM
inactive: all other assays above

CC[C@H](C)[C@H]1O[C@]2(C=C[C@@H]1C)C[C@@H]1C[C@@H](C/C=C(\C)[C@@H](O[C@H]3C[C@H](OC)[C@@H](O[C@H]4C[C@H](OC)[C@@H](O)[C@H](C)O4)[C@H](C)O3)[C@@H](C)/C=C/C=C3\CO[C@@H]4[C@H](O)C(C)=C[C@@H](C(=O)O1)[C@]34O)O2 (tested in a mixture with another compound)
inactive: [2] | [3] | [6] | [8] | [10]
active: [1] 9.13 µM and 43.5 µM | [2] 17.6 µM | [3] 15.9 µM | [4] 28.7 µM | [5] 6.67 µM and 35.5 µM | [6] 31.4 µM | [7] 7.91 µM and 42.1 µM | [9] 13.9 µM

O=S(=O)(O)C(F)(F)C(F)(F)C(F)(F)C(F)(F)C(F)(F)C(F)(F)C(F)(F)C(F)(F)F
inactive: [1] | [2] | [3] | [4] | [6] | [7] | [8] | [9] | [10]
active: [1] 46.1 µM | [3] 61.4 µM | [5] 64.6 µM and 48.8 µM and 59.3 µM | [8] 82.4 µM and 82.8 µM | [9] 426 nM and 4.73 µM and 20.8 µM | [10] 19.8 µM and 7.26 µM and 41.3 µM

N#Cc1c(Cl)c(Cl)c(Cl)c(C#N)c1Cl
active: [1] 22.5 µM | [2] 15.7 µM | [3] 20.7 µM and 23.1 µM | [4] 815 nM and 77.5 µM | [5] 2.04 µM and 2.82 µM | [6] 85.4 µM and 17.1 µM | [7] 17.1 µM and 15.8 µM | [8] 1.11 µM and 1.12 µM | [9] 24.8 µM
inactive: [1] | [2]

ClC1C(Cl)C(Cl)C(Cl)C(Cl)C1Cl (stereo unspecified)
inactive: [1] | [2] | [3] | [4] | [5] | [6] | [7] | [8] | [9] | [10]
active: [5] 72.6 µM | [6] 86.7 µM

O=C1c2ccccc2C(=O)N1SC(Cl)(Cl)Cl
active: [2] 7.1 µM and 14.8 µM | [4] 6.49 µM and 23.1 µM | [6] 14.1 µM and 12.9 µM | [8] 13.5 µM and 22.1 µM
not listed: [7]
inactive: all other assays above

O=C(Nc1ccccc1)Nc1cnns1
active: [2] 64.1 µM | [8] 52.9 µM
not listed: [7]
inactive: all other assays above

CCC(C)(NC(=O)c1cc(Cl)c(C)c(Cl)c1)C(=O)CCl (stereo unspecified)
active: [1] 71.9 µM | [2] 30.2 µM | [3] 76.4 µM | [4] 29.6 µM | [5] 60.3 µM | [6] 72.2 µM | [7] 74.7 µM | [8] 66.8 µM | [10] 26.1 µM
inactive: [9]

CN1CSC(=S)N(C)C1
active: [10] 26.6 µM
inactive: all other assays above

C[C@H]1[C@H](c2ccc(Cl)cc2)SC(=O)N1C(=O)NC1CCCCC1
not listed: [5] | [8]
inactive: all other assays above

CCC(C)(C)C(=O)OC1=C(c2ccc(Cl)cc2Cl)C(=O)OC12CCCCC2
active: [3] 74.9 µM | [4] 2.5 µM | [6] 28.4 µM
not listed: [7]
inactive: all other assays above

O=[N+]([O-])c1c(Cl)c(Cl)c(Cl)c(Cl)c1Cl
not listed: [9]
inactive: all other assays above

O=C(O)C(F)(F)C(F)(F)C(F)(F)C(F)(F)C(F)(F)C(F)(F)C(F)(F)F
inactive: all assays above

COc1nn(CSP(=S)(OC)OC)c(=O)s1
inactive: all assays above

O=C(O)CCCOc1ccc(Cl)cc1Cl
active: [10] 42.6 µM
inactive: all other assays above

CC1(c2ccc(Oc3ccccc3)cc2)OC(=O)N(Nc2ccccc2)C1=O (stereo unspecified)
active: [2] 16.9 µM | [5] 19.5 µM | [6] 46.4 µM | [8] 51.2 µM
inactive: all other assays above

OCCOc1ccccc1
inactive: all assays above

CCOCN(C(=O)CCl)c1c(C)cccc1CC
inactive: [2] | [4] | [5] | [6] | [8] | [9]

CCN(CC)C(=O)SCc1ccc(Cl)cc1
not listed: [2] | [7]
inactive: all other assays above

CCCN(CCC)c1c([N+](=O)[O-])cc(C(F)(F)F)cc1[N+](=O)[O-]
inactive: [9] | [10]

CC(C)OC(=O)Nc1cccc(Cl)c1
not listed: [1] | [7]
inactive: all other assays above

O=C(NC(=O)c1c(F)cccc1F)Nc1ccc(OC(F)(F)C(F)OC(F)(F)F)c(Cl)c1 (stereo unspecified)
inactive: [9] | [10]

Clc1ccccc1-c1nnc(-c2ccccc2Cl)nn1
inactive: [9] | [10]

COC(=O)c1ccccc1S(=O)(=O)NC(=O)Nc1nc(C)nc(OC)n1
inactive: [1] | [2] | [3] | [8]

CNC(=O)/C=C(\C)OP(=O)(OC)OC
inactive: [9] | [10]

CNC(=O)Oc1cccc(N=CN(C)C)c1
inactive: [5] | [6] | [8] | [9]

Cc1[nH]c(=O)n(C(C)(C)C)c(=O)c1Cl
inactive: [9] | [10]

CCC(C)Nc1c([N+](=O)[O-])cc(C(C)(C)C)cc1[N+](=O)[O-] (stereo unspecified)
inactive: [9] | [10]

N#CN
inactive: [9] | [10]

C#CCN1C(=O)COc2cc(F)c(N3C(=O)C4=C(CCCC4)C3=O)cc21
inactive: [9] | [10]

COC(=O)c1ccccc1S(=O)(=O)NC(=O)N(C)c1nc(C)nc(OC)n1
inactive: [1] | [5] | [7] | [8]

O=[N+]([O-])/N=C1\NCCN1Cc1ccc(Cl)nc1
inactive: [9] | [10]

COC(=O)c1ccccc1CS(=O)(=O)NC(=O)Nc1nc(OC)cc(OC)n1
inactive: [1] | [2] | [3] | [7] | [8]

CCOC1Oc2ccc(OS(C)(=O)=O)cc2C1(C)C (stereo unspecified)
inactive: [9] | [10]

CNC(=O)CSP(=S)(OC)OC
inactive: [10]

CCc1ccc(C(=O)NN(C(=O)c2cc(C)cc(C)c2)C(C)(C)C)cc1
not listed: [3] | [7] | [10]
inactive: all other assays above

COP(=O)(OC)OC=C(Cl)Cl
inactive: [9] | [10]

O=C(O)COc1ccc(Cl)cc1Cl
inactive: [1] | [2] | [3] | [5] | [6] | [7] | [8] | [9] | [10]
active: [8] 0.000116 µM

CC(C)N(C(=O)COc1nnc(C(F)(F)F)s1)c1ccc(F)cc1
inactive: [4] | [5] | [6] | [7] | [9] | [10]

CC1(C)C(C=C(Cl)Cl)C1C(=O)OC(C#N)c1ccc(F)c(Oc2ccccc2)c1 (stereo unspecified)
not listed: [4]
inactive: all other assays above

CNC(=O)Oc1ccccc1OC(C)C
not listed: [3] | [5]
inactive: all other assays above
